From PubChem BioAssay AID2162 (National Center for Advancing Translational Sciences (NCATS), 2009) come the findings set out here.

Inconclusive results are not listed. Unmarked numbers belong to inactive results. Active and inactive are the calls of the source. Calls come from the whole dose curve; as a rule, active = well fitted inhibition curve with a large enough effect; inconclusive = small, poorly fitted or top-dose-only effect; inactive = flat fitted curve, though single readings scatter.

The assay has as its target Polyunsaturated fatty acid lipoxygenase ALOX12 (Homo sapiens) (UniProt P18054). Kind of assay: Confirmation qHTS Assay for Inhibitors of 12-hLO (12-human lipoxygenase). The settings on record: purified 12-hLO, xylenol orange absorbance; activity change, negative = inhibition: active compounds read low. The gist of the method:
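Purified human 12hLO (150 nM) was preincubated 15 min with compound in 25 mM Hepes pH 7.0, 0.01% Triton X-100. Reaction: 40 uM arachidonic acid, 30 min RT. Hydroperoxide detected by Fe-xylenol orange, 573/405 nm absorbance ratio.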
Background: qHTS replaces the single test concentration by a dilution series.

Sequence of Polyunsaturated fatty acid lipoxygenase ALOX12 (Homo sapiens) (P18054 whole entry, looked up): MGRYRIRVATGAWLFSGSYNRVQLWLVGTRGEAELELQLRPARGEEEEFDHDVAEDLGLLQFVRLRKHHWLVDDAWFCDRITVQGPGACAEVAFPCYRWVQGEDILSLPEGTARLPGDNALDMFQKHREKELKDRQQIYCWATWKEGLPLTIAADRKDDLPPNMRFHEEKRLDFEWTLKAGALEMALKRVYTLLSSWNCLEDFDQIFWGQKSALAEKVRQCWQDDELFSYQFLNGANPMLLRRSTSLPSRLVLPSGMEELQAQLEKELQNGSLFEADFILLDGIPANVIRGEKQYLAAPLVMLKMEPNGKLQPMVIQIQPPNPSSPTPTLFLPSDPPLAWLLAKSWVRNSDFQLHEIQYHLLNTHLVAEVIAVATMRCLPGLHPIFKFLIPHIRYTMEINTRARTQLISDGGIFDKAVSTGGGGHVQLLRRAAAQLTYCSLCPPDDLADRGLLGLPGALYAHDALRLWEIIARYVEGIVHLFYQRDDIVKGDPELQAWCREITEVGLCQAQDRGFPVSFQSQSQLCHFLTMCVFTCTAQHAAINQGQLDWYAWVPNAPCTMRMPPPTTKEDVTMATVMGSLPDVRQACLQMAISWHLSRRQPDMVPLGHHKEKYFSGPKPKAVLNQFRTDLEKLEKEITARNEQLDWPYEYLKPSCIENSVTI

`COc1cccc(-c2nc(NC3CCNCC3)c3ccccc3n2)c1`: the activity change, negative = inhibition is -5.22%.
For `CCC(=O)NC(c1ccc(C)cc1)c1cc([N+](=O)[O-])c2cccnc2c1O` (stereo unspecified), the Potency was 28.2 µM (active).
Turning to `Cc1c(N/C=C/C(=O)c2cccs2)c(=O)n(-c2ccccc2)n1C`, the activity change, negative = inhibition is -11.2%.
Regarding `CCC(=O)NC(c1ccc2c(c1)OCO2)c1cc(Cl)c2cccnc2c1O` (stereo unspecified), the Potency was 25.1 µM (active).
On the same count and under the same terms, the figure for `O=C(Nc1nc2n(n1)C(c1ccccc1)CC(c1ccc(Cl)cc1)N2)c1ccco1` (stereo unspecified) is 14.1 µM (active).
Turning to `COc1ccccc1CNc1ncncc1-c1ccoc1`, the activity change, negative = inhibition was -18.9%.
Take `O=C(Nc1nnc(-c2ccco2)s1)C1CCCCC1`: the activity change, negative = inhibition is -5.47%.
On to `c1csc(C2Nc3cccc4cccc(c34)N2)c1`, for which the Potency is 15.8 µM (active).
As to `CCC(=O)N(Cc1cc(=O)[nH]c2ccccc12)C1CCCCC1`, the activity change, negative = inhibition was 3.25%.
Consider `CCC(=O)NC(c1cccs1)c1cc(Cl)c2cccnc2c1O` (stereo unspecified), for which the Potency is 7.94 µM (active).
The same measure, in the same setting: then `CCC(=O)NC(c1ccco1)c1cc(Cl)c2cccnc2c1O` (stereo unspecified), with 5.01 µM (active).
`O=C(Nc1cccc(F)c1)N1CCCC2(CCN(C(=O)c3ccco3)CC2)C1`: the activity change, negative = inhibition was 5.23%.
Turning to `CCC(=O)NC(c1cccs1)c1ccc2cccnc2c1O` (stereo unspecified), the Potency is 17.8 µM (active).
`CN(C)c1ccc(C(=O)OCC#CCSc2nnc(-c3cccc4ccccc34)o2)cc1`: the activity change, negative = inhibition is -12.9%.
As to `COCCSc1ccccc1C(=O)NCc1ccco1`, the activity change, negative = inhibition is -7.73%.
The same measure, in the same setting: the figure for `O=C(OCC#CCSc1nnc(-c2cccc3ccccc23)o1)c1cccc2[nH]ccc12` is -10.7%.
